Screening data (PubChem BioAssay)
Rows were chosen to be rich in hits. Some 4% of all compounds tested hit in one or more screens of this group.
KKLEB cytotox = cytotoxicity in KKLEB CF airway cells, primary screen, cytotoxicity control for CF NF-kB inhibitor project, cell-based, uHTS, fluorescence assay plates | KKLEB CF airway cells viability, ATPlite luminescence, overnight; stronger effect = lower value; cells stimulated with P. aeruginosa culture filtrate | activity change (cytotoxicity), % at 5 µM | hit rate 0.36% among 360,000 | AID 602141, 2011;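 active = corrected activity change at or below -50% at 5 µM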
CF NFkB inh = inhibitors of PAF-induced NF-kB signaling, primary screen, cell-based, GFP fluorescence, uHTS | KKLEB NF-kB-GFP reporter, GFP fluorescence overnight | inhibition, % at 5 µM | hit rate 0.86% among 360,000;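 active = at least 50% inhibition at 5 µM, scaled per plate between neutral and stimulator controls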;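 note: PAF is a Pseudomonas aeruginosa culture filtrate used as stimulus; plate controls were PAF-stimulated DMSO wells for no effect and unstimulated DMSO wells for full effect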
Peg3 prom inh = Peg3 promoter-driven luciferase inhibitors, primary screen, cell-based, HeLa, luciferase luminescence | HeLa PEG-Prom luciferase reporter, overnight | hit rate 1.7% among 360,000 | inhibition, % at 20 µM | AID 588405, 2011;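 active = inhibition of at least 50% at 20 µM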
TROY NFkB inh = inhibitors of TROY-driven NF-kB signaling, primary screen, Q293 LMP1-TROYcd cells, NF-kB luciferase, uHTS; Q293 LMP1-TROYcd NF-kB luciferase reporter, 4 h; hit rate 0.98% among 360,000; AID 1347056, 2019; inhibition, % at 10 µM;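 active = compounds whose plate-normalised and pattern-corrected inhibition of the luciferase reporter signal at the single screening dose is 50% or more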
TWEAK-Fn14 inh = inhibitors of TWEAK-Fn14 signaling, primary screen, luciferase reporter cells, uHTS; TWEAK-stimulated Fn14 reporter cells, luciferase luminescence, 8 h; hit rate 2% among 360,000; inhibition, % at 10 µM; in the data active = inhibition above about 50%
HIF-2a block = HIF-2a reporter inhibitors, primary screen, luminescence, 786-0 RCC cells | 786-0 RCC cells HIF-2a reporter, luciferase luminescence, overnight | inhibition, % at 18.8 µM | hit rate 0.72% among 360,000;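 active = inhibition of the luminescence signal of 40% or more relative to plate controls, in a single-dose primary screen at 18.75 µM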
Mdm2 MdmX conf = retested Mdm2-MdmX interaction blockers, confirmation, cell-based, luminescence, single concentration, set 2. AID 504601, 2011. hit rate 99% among 740. SaOS-2 split-luciferase Mdm2/MdmX complementation. shares compounds with HIF-2a block. inhibition, % at 8 µM;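 active = mean inhibition of the luminescence signal across two replicates at or above 26 percent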
Target sequence (O15151 whole entry, looked up): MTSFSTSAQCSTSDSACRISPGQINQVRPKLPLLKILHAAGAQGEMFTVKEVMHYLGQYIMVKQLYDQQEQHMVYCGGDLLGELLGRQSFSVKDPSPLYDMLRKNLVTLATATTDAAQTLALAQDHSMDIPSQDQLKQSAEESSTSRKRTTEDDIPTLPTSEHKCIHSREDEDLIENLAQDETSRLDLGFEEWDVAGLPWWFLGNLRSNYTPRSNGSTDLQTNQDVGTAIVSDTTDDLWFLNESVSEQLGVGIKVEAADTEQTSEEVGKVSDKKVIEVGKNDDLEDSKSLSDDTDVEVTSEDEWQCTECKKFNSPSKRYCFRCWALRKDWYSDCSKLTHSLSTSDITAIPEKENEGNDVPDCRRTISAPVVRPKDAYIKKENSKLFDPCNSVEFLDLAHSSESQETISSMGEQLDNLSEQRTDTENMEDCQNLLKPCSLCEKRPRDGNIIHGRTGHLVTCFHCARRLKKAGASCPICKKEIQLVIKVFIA
Target sequence (Q00987 whole entry, looked up): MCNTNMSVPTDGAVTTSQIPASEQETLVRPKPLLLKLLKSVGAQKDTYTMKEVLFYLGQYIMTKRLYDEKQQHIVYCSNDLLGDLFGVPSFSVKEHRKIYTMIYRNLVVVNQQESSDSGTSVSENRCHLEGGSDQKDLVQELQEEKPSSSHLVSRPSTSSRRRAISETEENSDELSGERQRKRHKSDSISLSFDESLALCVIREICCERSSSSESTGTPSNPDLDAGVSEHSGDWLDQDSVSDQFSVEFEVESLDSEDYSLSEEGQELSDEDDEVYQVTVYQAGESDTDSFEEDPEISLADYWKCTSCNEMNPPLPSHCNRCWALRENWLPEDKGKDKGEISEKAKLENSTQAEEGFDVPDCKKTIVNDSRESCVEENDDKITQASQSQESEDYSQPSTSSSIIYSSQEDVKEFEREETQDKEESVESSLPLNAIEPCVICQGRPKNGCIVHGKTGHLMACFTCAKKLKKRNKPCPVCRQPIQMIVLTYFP
HIF-2a inh conf = HIF-2a reporter inhibitor retest, confirmation, luminescence, 786-0 RCC cells; shares compounds with HIF-2a block; HIF-2a luciferase reporter luminescence, overnight; inhibition, % at 18.8 µM; hit rate 56% among 1,800;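 active = mean inhibition across four replicates of at least 40 percent at the single tested concentration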
HIF-1a cs = HIF-1a luciferase reporter signal reduction – MiaPaCa-2 cells, single concentration, counter-screen for HIF-2a inhibitor project, confirmation. shares compounds with HIF-2a block. MiaPaCa-2 HIF-1a luciferase reporter, desferoxamine, overnight. inhibition, % at 18.8 µM. hit rate 72% among 1,800. AID 651589, 2012;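 active = mean inhibition of the reporter signal across four replicates at the single tested dose of 50% or more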
Numbers without * were called inactive; . = not tested or not shown.

SMILES | KKLEB cytotox | CF NFkB inh | Peg3 prom inh | TROY NFkB inh | TWEAK-Fn14 inh | HIF-2a block | HIF-2a inh conf | HIF-1a cs | others
O=C(Nc1cccc(NC(=O)c2ccccc2Cl)c1)c1ccc([N+](=O)[O-])o1 | -9 | 78* | 98* | -5 | 35 | 61* | 37 | 104*
CCC(C)N(CC(=O)Nc1cccc(C)c1C)C(=O)CCl (configuration not stated) | -20 | 9 | 44 | 8 | 60* | 51* | 46* | 54* | Mdm2 MdmX conf=103*
CC(=O)/C=C1/C(=O)Nc2ccccc21 | -2 | -2 | 22 | -13 | 9 | 40* | 49* | 5
NC(=O)c1ccc(NC(=O)CN2CCOCC2)cc1 | 3 | 13 | -3 | 10 | -1 | 15 | . | .
C=CCNC(=O)CSc1nnc(-c2ccccn2)n1Cc1ccccc1 | 0 | -30 | -5 | -4 | -3 | 16 | . | .
CCOC(=O)C1CCN(Cc2cc(=O)oc3c(C)c(C)ccc23)CC1 | -4 | 10 | 20 | 22 | 23 | 57* | 78* | 25
N#C/C(=C\c1ccccc1)C(=O)N(c1ccccn1)C1CCCCC1 | -3 | 1 | 22 | 9 | 2 | 45* | 46* | 20
COc1ccc(Nc2cc(C)nc3ccc(OC)cc23)cc1 | 2 | -58 | 8 | 9 | 0 | 42* | 17 | 57*
Nc1nc(NC(=O)c2ccccc2Cl)nn1-c1ccccc1 | -8 | -9 | -13 | 10 | 3 | -16 | . | .
CC(C)C[C@H]1CN([C@@H](Cc2ccc(O)cc2)CN2CCCC2CN2C(=S)NC[C@@H]2Cc2ccccc2)C(=S)N1CC1CCCCC1 (some centres not stated) | . | . | . | 10 | 15 | 12 | . | .
O=C(c1ccco1)N1CCN(C(=O)c2ccc(-c3ccc([N+](=O)[O-])cc3)o2)CC1 | -3 | 19 | -16 | 9 | 6 | 3 | . | .
O=C(c1cccc(S(=O)(=O)N2CCCCC2)c1)N(CCc1ccccc1)Cc1ccccc1 | 2 | 12 | 28 | 6 | 13 | 8 | . | .
O=S(=O)(c1cccc(S(=O)(=O)N2CCCC2)c1)c1cccc(S(=O)(=O)N2CCCC2)c1 | 8 | -1 | 18 | 5 | 9 | 18 | . | .
CC(=O)OC1CC2C(C)(C)C(=O)C=CC2(C)C2CCC3(C)C(c4ccoc4)OC(=O)C4OC43C12C (configuration not stated) | 0 | 33 | 45 | 38 | 22 | 45* | 42* | 59*
CC(C)=CCC/C(C)=C/CNC(=O)C[C@H]1C[C@H](C(=O)N2CCOCC2)[C@@]2(CCC3CCCC3)c3[nH]c4cc(CCC(=O)N(C)C)ccc4c3CCN2C1=O | -2 | -1 | 49 | 41 | 26 | 80* | -6 | 106*
C=CS(=O)(=O)c1ccc(Oc2ccc(S(=O)(=O)C=C)cc2)cc1 | -56* | 99* | 107* | 63* | 102* | 90* | 90* | 106*
O=C(Oc1ccc(Cl)c2cccnc12)c1cccc([N+](=O)[O-])c1 | -32 | 28 | 18 | 5 | 21 | -1 | . | .
CCc1c(C)c(C#N)c2nc3ccccc3n2c1NC | -9 | 12 | 29 | 6 | 11 | 1 | . | .
CCn1c(C(C)NC(=O)c2cccc(C)c2)nc2ccccc21 (configuration not stated) | -15 | 3 | 3 | -29 | -8 | 8 | . | .
